NS1 inh – blocks influenza NS1 protein function. Potency, µM (doses to about 46.1 µM), inactives show at the top dose activity, positive = more growth. AID 2326. actives 0.4% (n = 270,000); note: potency is the fitted concentration of half-maximal effect; actives are rising curves; nearly all actives have a fitted effect of over 50% in size
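S. cerevisiae expressing influenza A NS1, grown in glucose, washed, then diluted 1:100 into pH 6.0 -URA galactose medium with 23 nl compound. Growth recovery read as OD600; NS1-free strain serves as control.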
Cruzain inh noDet – blocks cruzain activity in detergent-free assay | purified cruzain, Z-FR-AMC fluorescence, no detergent | Potency, µM, inactives show max response, negative = inhibition, most hits filed as inhibitors | actives 2.3% (n = 200,000) | AID 1476; active = well fitted curve in the direction sought with a large enough effect; inconclusive = small, poorly fitted or top-dose-only effect, or another doubt; inactive = no such curve, though single readings can be large; an effect the other way counts as inactive or inconclusive;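 note: potency is the fitted concentration of half-maximal effect; plate controls were enzyme without inhibitor for no effect and buffer without enzyme for full effect; nearly all actives have a fitted effect of over 40% in size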
Target sequence (P25779 123-467 limits assumed): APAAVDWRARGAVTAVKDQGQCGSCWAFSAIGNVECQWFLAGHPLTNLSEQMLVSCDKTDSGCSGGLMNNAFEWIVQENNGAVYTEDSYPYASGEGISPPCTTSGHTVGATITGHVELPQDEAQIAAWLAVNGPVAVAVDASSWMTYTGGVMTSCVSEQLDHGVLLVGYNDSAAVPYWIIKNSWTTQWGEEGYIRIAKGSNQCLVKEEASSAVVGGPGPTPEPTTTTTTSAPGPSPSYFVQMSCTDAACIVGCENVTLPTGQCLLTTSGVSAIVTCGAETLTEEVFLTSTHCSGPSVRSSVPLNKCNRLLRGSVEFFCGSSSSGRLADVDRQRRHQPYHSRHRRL
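Detergent-free condition (0.00005% Triton X-100) in acetate buffer pH 5.5 with DTT. 1.5 nM enzyme and compound were pre-mixed 15 min, then 2 uM Z-FR-AMC substrate added; reaction progress from fluorescence change between first and third reads (60 s).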
Cruzain inh Det – cruzain (T. cruzi) inhibition with detergent; purified cruzain, Z-FR-AMC fluorescence, 0.01% Triton; Potency, µM, inactives show max response, negative = inhibition, hits mostly inhibitors; actives 0.43% (n = 200,000); AID 1478; active = well fitted curve in the direction sought with a large enough effect; inconclusive = small, poorly fitted or top-dose-only effect, or another doubt; inactive = no such curve, though single readings can be large; an effect the other way counts as inactive or inconclusive;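 note: potency is the fitted concentration of half-maximal effect; plate controls were neutral wells for no effect and buffer without enzyme for full effect; nearly all actives have a fitted effect of over 40% in size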
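15 min RT preincubation of 1.5 nM cruzain with compound, then 2 uM Z-FR-AMC added; kinetic AMC fluorescence, 60 s delta. Triton X-100 0.01%, pH 5.5.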
NS1 inh valid – validation of influenza NS1 protein function inhibitors. shares compounds with NS1 inh. influenza NS1 function cell assay, 15-point titration. activity change, negative = inhibition, % at 32.9 µM. 1,400 tested, under 10 active; note: 0% is about no effect
PR8 titer – reduces influenza A/PR/8/34 replication in MDCK cells; shares compounds with NS1 inh; MDCK infected influenza A/PR/8/34, virus titer TCID50; stronger effect = lower value; virus titer (log TCID50), log10 TCID50 at 5 µM; actives 30% (n = 95); AID 504647; call rule not given here
An asterisk follows results filed as active; ? = inconclusive; nt = not tested or not shown; ! = not active in a repeat. Only a selection was taken, and hits are over-represented in it overall. Unless noted, calls come from the whole dose curve.

SMILES	NS1 inh	Cruzain inh noDet	Cruzain inh Det	NS1 inh valid	others
CC(OC(=O)CCCCCN=C1NS(=O)(=O)c2ccccc21)C(=O)Nc1cc(Cl)cc(Cl)c1 (configuration not stated)	13µM*	12%	-2%	6
CCOC(=O)N1CCN(C(=O)CS(=O)(=O)c2cn(Cc3ccccc3C)c3ccccc23)CC1	-1%	-4%	1%	nt
CC1Cc2ccccc2N1C(=O)CSc1nnc(-c2ccccc2)c(-c2ccccc2)n1 (configuration not stated)	?	16µM*	-1%	-1
COc1ccc(-c2nnc(SCc3cc(=O)c4cc(C)cc(C)c4[nH]3)n2C)cc1	nt	12%	1%	nt
O=C(Nc1ccc(CN2CCOCC2)cc1)c1cccc(-c2cc3ccccc3oc2=O)c1	2%	nt	nt	nt
COc1ccc(C(C)=O)cc1COc1cccnc1[N+](=O)[O-]	?	nt	nt	-6
CCOc1ccc(CCNC(=O)C2CCCN(c3nnc(C)c4c(C)n(-c5ccccc5)nc34)C2)cc1 (configuration not stated)	nt	-4%	-10%	nt
COc1ccccc1N1CCN(C(=O)c2cc(CC(C)C)on2)CC1	nt	13%	-5%	nt
CCOC(=O)c1cn(Cc2ccccc2)nn1	1.4µM*	-5%	-3%	-7
CCCCn1c(=O)cc(O)c2ccccc21	10µM*	-15%	-4%	27
O=C(CSc1ncc2c(n1)-c1cc(Cl)ccc1N(Cc1ccccc1)S2(=O)=O)NCCc1ccccc1	nt	6%	3%	nt
CCCSc1ncc(Cl)c(C(=O)Nc2scc(-c3ccc(C)cc3)c2C(=O)OCC)n1	nt	-5%	-1%	nt
Cc1ccc(C(=O)NCC(=O)OCC(=O)c2ccc3c(c2)NC(=O)CO3)cc1C	-1%	nt	nt	nt
CCCCOc1cccc(C(=O)Nc2ccc(S(=O)(=O)Nc3nnc(CC)s3)cc2)c1	8.9µM*	nt	nt	11
CCCCCN1C(C(=O)c2ccccc2)=C(NC(=O)c2ccc(OC)cc2)c2ccccc2S1(=O)=O	nt	?	-5%	nt
CCCc1cc(=O)[nH]c(SCc2nc(-c3ccc(OC)cc3)no2)n1	nt	-28%	-1%	nt
CCc1ccc(NC(=O)C2CCCN(S(=O)(=O)c3cnc[nH]3)C2)cc1 (configuration not stated)	-11%	nt	nt	nt
CCc1ccc(C(=O)c2cnc3ccc(C)cc3c2S(=O)(=O)c2ccc(OC)cc2)cc1	nt	-11%	-2%	nt
NS(=O)(=O)c1ccc(N/N=C2/CCCc3ccccc32)c([N+](=O)[O-])c1	-1%	nt	nt	nt
O=C(Nc1cnn(Cc2ccc(F)cc2)c1)c1cc(-c2ccc(Br)cc2)on1	-10%	nt	nt	nt
COc1ccc(C)cc1NC(=O)C(Sc1nnc(-c2cccs2)o1)c1ccccc1 (configuration not stated)	11µM*	?	-5%	-26
COc1cc(OC)c(NC(=O)Nc2c(C)n(C)n(-c3ccccc3)c2=O)cc1Cl	nt	-14%	-1%	nt
Cc1ccc(CSC2=Nc3ccccc3C3=NC(CCC(=O)NC4CCCCC4)C(=O)N23)cc1 (configuration not stated)	nt	-7%	4%	nt
CCCCNC(=S)NCc1ccc2[nH]c(C)cc2c1	1.4µM*	-10%	-1%	-6
S=C(S)NCCN1CCNCC1	3%	-2%	2%	nt
SMILES	NS1 inh	Cruzain inh noDet	Cruzain inh Det	NS1 inh valid	others
Cc1sc2ncnc(SCC(=O)c3ccc(Cl)s3)c2c1C	7.1µM*	10µM*	-2%	4
Cc1oc(C)c2c(=O)ccc3c(c12)OC(N)=C(C#N)C3c1ccc(F)cc1 (configuration not stated)	8.9µM*	-11%	-18%	7
CCCCCn1c(=O)[nH]c2cc(C(=O)N3CCN(c4cccc(C(F)(F)F)c4)CC3)ccc2c1=O	nt	2%	-7%	nt
CCCCOC(=O)c1ccc(NC(=O)C2(c3cccs3)CCOCC2)cc1	nt	?	-10%	nt
Cc1ccc(NC(=O)N2CCC(n3c(C)nc4cccnc43)CC2)c(Cl)c1	nt	2%	1%	nt
COc1cccc([C@@H]2Oc3ccc(Br)cc3C[C@H]2OC(=O)NS(=O)(=O)c2ccc(F)cc2)c1	nt	-7%	3%	nt
Nc1ccc2nc(-c3ccc(-c4nc5ccc(N)cc5[nH]4)cc3)[nH]c2c1	-44%	nt	nt	nt
COc1ccc(-n2c(SCC(=O)N3CCCCC3)nc(O)cc2=O)cc1	11µM*	17%	-1%	?	PR8 titer=8.5
CCc1ccc(NS(=O)(=O)c2c(-c3ccccc3)csc2C(=O)OC)cc1	nt	?	-12%	nt
CCN1CCN(CCCNC(=O)Cn2nc(C)n3c(cc4c(OC)cccc43)c2=O)CC1	nt	-5%	-4%	nt
CCCCCc1c2c(cc(O)c1C(=O)O)OC(=O)c1c(cc(OC)cc1C(=O)CCCC)O2	7%	29%	-20%	nt
CCNc1ncc2nc(-c3ccc(F)cc3)c(=O)n(CCC#N)c2n1	nt	5%	-4%	nt
CC1CCCN(S(=O)(=O)c2cc3c(cc2Cl)NC(=O)CO3)C1 (configuration not stated)	nt	16%	-5%	nt
Cc1cccc(N2CCN(C(=O)c3cc(S(=O)(=O)N4CCC(C)CC4)cn3C)CC2)c1C	nt	?	-8%	nt
CC1CCC2(CC1)NC(=O)N(Cc1nc(-c3ccccc3)no1)C2=O (configuration not stated)	8.9µM*	-6%	1%	-1	PR8 titer=8.5
Cc1ccc(S(=O)(=O)CCC(=O)OCC(=O)N2CC(=O)Nc3ccccc32)cc1	?	3%	-4%	-5
CCOc1cc(C#N)c(NC(=O)CSc2nnnn2-c2ccc(OC)cc2)cc1OCC	?	?	2%	-2
CCC(C)NC(=O)c1sc2nc(C)c(C(=O)Nc3ccc(C)cc3C)c(-c3ccccc3Cl)c2c1N (configuration not stated)	nt	-2%	-8%	nt
Cc1sc(NC(=O)c2sc3nc4c(C)cccc4cc3c2N)c(C#N)c1C	?	?	-26%	5
O=C(Cc1cc(=O)[nH][nH]1)N/N=C/C=C/c1ccccc1	5µM*!	-11%	-3%	33
COc1cc(C(C(=O)NC2CCCCC2)N(C(=O)Cc2c[nH]c3ccccc23)c2ccc(C)cc2)cc(OC)c1OC (configuration not stated)	11µM*	?	-8%	14
Cc1ccc(C(=O)NCC(=O)OCC(=O)c2cc(C)n(Cc3ccco3)c2C)cc1	9%	-1%	-30%	nt
CSc1cc(-c2ccc(Cl)cc2)c(C(=O)NN)s1	?	6%	-6%	-20
Cc1occc1-c1nnc(SCC(=O)c2ccc(F)cc2)n1Cc1ccco1	-2%	-15%	-3%	nt
CC(O)C(NS(=O)(=O)c1ccc(Cl)cc1)C(=O)OCC(=O)c1c[nH]c2ccccc12 (configuration not stated)	4%	nt	nt	nt
Cc1ccc(NC2CCCN(C(=O)CCN3CCOCC3)C2)cc1C (configuration not stated)	?	nt	nt	-3
COc1cccc(CN(C(=O)CN2C(=O)c3ccccc3S2(=O)=O)C(C(=O)NCC2CCCO2)c2ccco2)c1 (configuration not stated)	?	nt	nt	-27
Cc1nc2cnc(Nc3ccccc3)nc2n(Cc2cccs2)c1=O	nt	1%	1%	nt
COc1cc(/C=N/NC(=S)Nc2cccc(C(=O)O)c2)cc(OC)c1OC	3%	-5%	-12%	nt
Cc1ccc(NC(=O)Nc2nnc(N(C)C3CCCCC3)s2)c(Cl)c1	nt	?	-7%	nt
